Hits are enriched below; roughly 19% of the tested compounds scored in any of these assays.
DT40 TDP1 no CPT: qHTS for Inhibitors of human tyrosyl-DNA phosphodiesterase 1 (TDP1): qHTS in cells in absence of CPT | Potency, µM (series often up to 46.2 µM), for the others: at the top dose activity change, negative = growth inhibition, most hits filed as inhibitors | AID 686978, 2013 | 420,000 tested, 15% active | DT40 Tdp1-/- hTDP1 cells, no CPT, ATP luminescence, 48 h; note: potency is the fitted concentration of half-maximal effect; nearly all actives have a fitted effect of over 55% in size
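Chicken DT40 Tdp1-/- cells complemented with human TDP1, screened without camptothecin (DMSO vehicle only), 400 cells/well. Compounds pin-transferred, cells incubated at 37 °C for at least 48 hr. Growth read as ATP-dependent luminescence (CellTiter-Glo, 30 min at RT).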
HT1080-NT tox: kills 2HG-producing HT-1080-NT fibrosarcoma cells; HT-1080-NT fibrosarcoma viability, CellTiter-Glo ATP luminescence, 48 h; Potency, µM (top dose mostly 46.1 µM), for inactives: top-dose activity, negative = less viability, actives largely listed as cytotoxic; 360,000 tested, 1.6% active; AID 686970;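 note: NT is the 2HG producing partner of a matched IDH1 knockdown line; potency is the fitted concentration of half-maximal effect; 0% = DMSO-treated cells and -100% = media-only wells without cells; nearly all actives have a fitted effect of over 55% in size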
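HT-1080-NT fibrosarcoma cells (2HG-overproducing), 750 cells/well in RPMI with 5% FBS, dosed after 2 h and incubated 48 h at 37C. CellTiter-Glo luminescence normalized to DMSO and no-cell wells; concentration-response curves fitted and classed.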
HT1080 IDH1KD tx: HT-1080 IDH1 knockdown cell toxicity (counter line); HT-1080 IDH1 knockdown viability, ATP luminescence, 48 h; Potency, µM (titrated, usually from 46.1 µM), for the others: at the top dose activity, negative = toxicity, usual class: cytotoxic; 360,000 tested, 2% active; AID 686971;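 note: potency is the fitted concentration of half-maximal effect; 0% = DMSO wells and -100% = cell-free medium wells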
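Viability of IDH1-knockdown HT-1080 fibrosarcoma cells was assessed by CellTiter-Glo after 48 h at 37 °C with titrated compound; concentration-effect curves were classified by fit quality and response size.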
DT40 TDP1 CPT: growth inhibition of DT40 Tdp1-/-;hTDP1 cells with camptothecin (screen for TDP1 inhibitors); chicken DT40 Tdp1-/-;hTDP1 cells + 20 nM CPT, ATP luminescence, 48 h; Potency, µM (highest dose often 46.2 µM), inactives show at the top dose activity change, negative = growth inhibition, usual class: inhibitors; 420,000 tested, 12% active; AID 686979; note: potency is the fitted concentration of half-maximal effect; nearly all actives have a fitted effect of over 55% in size
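Chicken DT40 Tdp1-/- cells complemented with human TDP1, 400 cells/well, exposed to compounds plus 20 nM camptothecin for at least 48 h at 37 C; viability read as ATP content by CellTiter-Glo luminescence.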
IL-1B inflam inh: blocks inflammasome-driven IL-1 beta release; AID 743279; THP-1 LPS/ATP IL-1B secretion, AlphaLISA, 16 h; stronger effect = lower value; activity change, % at 57.5 µM; 360,000 tested, 4.7% active; in the data active = activity change below about -50%; inconclusive = mostly about -30% to -49%
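Secreted IL-1B measured by AlphaLISA bead assay after 16 h compound exposure of THP-1 cells; compounds (final up to 57.5 uM) added 1 h before LPS (250 ng/mL) and ATP (1.25 mM) stimulation; lower signal means less secretion.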
ELG1 repair inh: inhibitors of ELG1-dependent DNA repair in HEK293T cells | HEK293T ELG1-luciferase reporter, luminescence, 16 h; DNA damage induced by 5-fluorouridine | Potency, µM (series often up to 46.1 µM), for inactives: at the highest dose activity change, negative = inhibition, most hits filed as inhibitors | 330,000 tested, 2.3% active | AID 504467; note: potency is the fitted concentration of half-maximal effect; nearly all actives have a fitted effect of over 55% in size
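DMSO vehicle served as the neutral condition. Each well held 2,000 cells given 5-fluorouridine plus compound; after 16 hr at 37 °C/5% CO2, ONE-Glo was added and luciferase measured 30 min later.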
Active calls of the source: *; ? = inconclusive; . = not tested or not shown. Unless noted, calls come from the whole dose curve; as a rule, active = well fitted curve in the direction sought with a large enough effect; inconclusive = small, poorly fitted or top-dose-only effect, or another doubt; inactive = no such curve, though single readings can be large; an effect the other way counts as inactive or inconclusive. Unless noted, % is set by controls: 0 for no effect and ±100 for the full control effect.

SMILES	DT40 TDP1 no CPT	HT1080-NT tox	HT1080 IDH1KD tx	DT40 TDP1 CPT	IL-1B inflam inh	ELG1 repair inh
O=C(Nc1nnc(-c2ccccc2)o1)c1cc(Cl)sc1Cl	9.2µM*	14%	0%	7.3µM*	0	14%
CC(c1nc2ccccc2[nH]1)n1c(-c2ccncc2)nc2ccccc21 (stereo not drawn)	-7%	24%	21%	-11%	13	.
O=C(CCNS(=O)(=O)c1ccccc1C(F)(F)F)N1CCN(C(c2ccccc2)c2ccccc2)CC1	8.2µM*	-4%	-10%	12µM*	-4	-15%
O=C(NCCc1ccccc1)c1nc(-c2ccc(Cl)cc2)n2c1CCCCC2	10µM*	.	.	12µM*	.	.
Cc1cc(C)c2nc(N(Cc3cccnc3)C(=O)CCOc3ccccc3)sc2c1	?	.	.	-18%	.	.
Cc1sc2ncnc(N3CCC(C(=O)Nc4nc(-c5cccs5)cs4)CC3)c2c1C	8.2µM*	0%	2%	10µM*	29	15%
Cc1ccccc1C(=O)N1CCC[C@@H]1C(=O)N1CCC[C@H]1C(=O)NCc1ccncc1	-18%	1%	7%	-3%	30	.
COc1ccc(Nc2cc(C(=O)NCc3cccnc3)c3ccccc3n2)c(OC)c1	.	.	.	.	.	-16%
CC(C)(C)CC(C)(C)SSc1n[nH]c(=S)s1	?	18%	10%	?	-73*	.
Cc1cc(NS(=O)(=O)c2ccc(NC(=O)c3ccccc3F)cc2)no1	16%	-4%	0%	-19%	-18	0%
CCOCc1c(C(=O)Nc2ccc(OC)nc2)oc2ccccc12	18µM*	17%	18%	-23%	-1	-19%
COc1ccc2c(=O)c3c(=O)n(-c4ccccc4)c(-c4ccc(C)cc4)nc3oc2c1	18µM*	2%	16%	-24%	60	?
CSc1ccc(CN2CCC2(C)C(=O)Nc2cccc(Oc3ccccc3)c2)cc1 (stereo not drawn)	15µM*	-9%	-11%	18µM*	15	.
O=S(=O)(c1ccc(Cl)cc1)c1nc(-c2cccs2)oc1N1CCCCC1	16µM*	.	.	?	.	.
CN(C)S(=O)(=O)c1ccc(NC(=S)NC(=O)C2CCC2)cc1	-4%	-4%	-3%	2%	3	-7%
Clc1ccc(Cl)c(-c2nn3c(COc4ccccc4)nnc3s2)c1	?	-4%	0%	16µM*	3	-4%
Cc1ccc(-c2n[nH]c(=O)c3ccccc23)cc1N	-23%	-25%	?	?	21	-29%
Cc1cccc(Cn2c(=O)n(CC3CCC(C(=O)N4CCOCC4)CC3)c(=O)c3sccc32)c1 (stereo not drawn)	18µM*	.	.	23µM*	.	.
CC(=O)Nc1ccc(C(=O)CSc2nccc(=O)[nH]2)cc1	-13%	6%	9%	2%	24	5%
CCOc1ccc(NC(=O)CS(=O)(=O)Cc2nc(-c3ccc(C)cc3)oc2C)cc1	-25%	.	.	-5%	.	.
CC1CCCN(C(=O)Cc2cn(Cc3cccc(Cl)c3)c3ccccc23)C1 (stereo not drawn)	15µM*	?	?	?	-76*	4%
Cc1c(N=Nc2ccc(O)cc2)c(=O)n(-c2ccccc2)n1C	3%	-11%	0%	3%	28	-2%
